# According to PubChem BioAssay AID492952 (Southern Research Specialized Biocontainment Screening …, 2010):
# About 1,500 (65%) of roughly 2,300 compounds were called active. No rule for the calls is given here. The set was probably picked from earlier hits. Some of the results follow. Potency and affinity values are given separately.
# Assay: replicating M. tuberculosis growth inhibition, dose response, non-replicating M. tuberculosis project, H37Rv (AID 492952);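 also: Mycobacterium tuberculosis grown in culture; growth inhibition read after a week of incubation; 0% = bacteria alone untreated and 100% = bacteria with high antibiotic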
# Conditions: series mostly up to 50 µM; inhibition: at the top concentration
row,SMILES,inhibition
1,CNC(=O)c1[nH]cnc1C(=O)Nc1ccc(Cl)cc1,3.71% (inactive)
2,COc1ccc(/C(=N/O)C(C)(C)NO)cc1,2.47% (inactive)
3,CC1COC(=O)C(NNc2ccc(Cl)c(Cl)c2)=N1 (centres undefined),3.55% (inactive)
4,O=C(NC(=S)NCCc1ccccc1)c1ccccc1,-0.33% (inactive)
5,CCOC(=O)C1CCCN(Cc2ccc(OCc3ccccc3)cc2)C1 (centres undefined),4.54% (inactive)
6,CC(C)c1ccc(N2C(=O)CC(Sc3ncn[nH]3)C2=O)cc1 (centres undefined),-3.1% (inactive)
7,CC1=NN(C(=O)c2csc(C(C)C)c2)C(O)(C(F)(F)F)C1 (centres undefined),2.71% (inactive)
8,CC1=NN(C(=O)c2csc(C)c2)C(O)(C(F)(F)F)C1 (centres undefined),21.6% (inactive)
9,O=C(COC(=O)c1ccc(Br)o1)Nc1ncc([N+](=O)[O-])s1,2.56% (inactive)
10,Nc1cccn2c(-c3ccc(Cl)cc3)cnc12,11.5% (inactive)
11,CC1CC(C)CN(CCOCCSc2ccc(Cl)cc2)C1 (centres undefined),-2.64% (inactive)
12,Clc1ccc(CN2C3=NCCCN3c3ccccc32)cc1,11.8% (inactive)
13,COc1ccc(C(=O)CCS(=O)(=O)c2ccc(C)cc2)cc1OC,-4.02% (inactive)
14,O=C1CC(=O)CC(c2ccccc2)C1,0.32% (inactive)
15,CCN1CCC(=NNC(=O)c2ccco2)CC1,1.09% (inactive)
16,O=C(NCc1nnc(SC/C=C/c2ccccc2)o1)c1ccco1,0.23% (inactive)
17,Cc1occc1C(=O)N/N=C/C(Br)=C\c1ccccc1,-2.05% (inactive)
18,O=C(Nc1nnc(COc2ccc(Cl)cc2)s1)c1ccco1,9.9% (inactive)
19,CC1=NN(C(=O)CCCc2ccccc2)C(O)(C(F)(F)F)C1 (centres undefined),-6.38% (inactive)
20,Cc1cc(C)cc(OC(=O)c2cccnc2)c1,12.7% (inactive)
21,Cc1n[nH]c(C)c1CCNC(=O)C1CCC(=O)N(Cc2ccccc2F)C1 (centres undefined),0.57% (inactive)
22,COc1ccc2c3c(cccc13)OCC2=O,7.98% (inactive)
23,O=C1/C(=C/c2cccs2)COc2ccccc21,-3.45% (inactive)
24,S=C1NC2(CCCC2)N=C1c1ccccc1,0.5% (inactive)
25,CCOc1ccc(C(=O)N/N=C(/C)C2C(=O)c3ccccc3C2=O)cc1,5.16% (inactive)
26,CCOC(=O)Nc1cccc(OCC(=O)Nc2ccc(OC)cc2OC)c1,2.31% (inactive)
27,NC(=O)COc1ccc2cc(-c3ccc(F)cc3)c(=O)oc2c1,25.7% (inactive)

row,SMILES,inhibition
1,CCOc1c(OC(C)=O)ccc(/C=C2\N=C(SCC)SC2=O)c1[N+](=O)[O-],-1.38% (inactive)
2,COc1ccc(-c2nnc(SCC(C)C)o2)cc1,8.57% (inactive)
3,O=[N+]([O-])c1ccc(CSc2nnc(-c3cccnc3)o2)cc1,1.02% (inactive)
4,Cc1ccc(CSc2nnc(-c3cccnc3)o2)cc1,21.8% (inactive)
5,Brc1ccc(CSc2nnc(-c3ccco3)o2)cc1,11.7% (inactive)
6,O=C1CC(N2CCC(C(=O)N3CCCCC3)CC2)C(=O)N1 (centres undefined),3.54% (inactive)
7,C#CCSc1nnc(-c2ccc(O)cc2)o1,8.68% (inactive)
8,CC(C)c1ccc(OCC(=O)NCc2ccccc2)cc1,2.92% (inactive)
9,Cc1cc(Br)ccc1OCCCCN1CCCCC1,-4.62% (inactive)
10,O=C(NCc1ccc(F)cc1)c1cnccn1,0.88% (inactive)
11,COc1ccc(Cc2nnc(-c3ccccc3)o2)cc1,-3.41% (inactive)
12,O=C(c1ccc(-c2ccc([N+](=O)[O-])cc2)o1)N1CCN(S(=O)(=O)c2cccs2)CC1,13.8% (inactive)
13,Cc1ccc2[nH]c3c(c2c1)CCCC3NCCO (centres undefined),0.98% (inactive)
14,COCCCn1c(=NC(=O)c2ccccc2)c(C#N)cc2c(=O)n3cccc(C)c3nc21,-4.13% (inactive)
15,Cc1cc(Cl)ccc1NNC(=O)c1c(C)noc1C,-4.83% (inactive)
16,CCOC(=O)c1sc(NC(=O)CCN2CCOCC2)c(C(=O)OCC)c1C,-5.07% (inactive)
17,CCOC(=O)c1ccsc1NC(=O)CCS(=O)(=O)c1ccccc1,15.4% (inactive)
18,Nc1ccc(Nc2ccccc2)cc1,7.38% (inactive)
19,Cc1ccc(Sc2ncccc2N)cc1,3.16% (inactive)
20,CC1(C)CC(=O)C=C(Nc2ccccc2N)C1,-4.13% (inactive)
21,CN(C)/C=C1/C(=O)N(c2ccc([N+](=O)[O-])cc2)N=C1c1ccccc1,13.5% (inactive)
22,Cc1cc2cc(CNC(=O)C3CCCC3)ccc2n1C,7.86% (inactive)
23,S=C(Nc1ccc2c(c1)OCO2)Nc1ccc2c(c1)OCO2,-3.44% (inactive)
24,CC1(C)Oc2ccc(NC(=O)C3COc4ccccc4O3)cc2O1 (centres undefined),6.53% (inactive)
25,O=C(c1ccccc1)n1c(=O)c(F)cn(COCCBr)c1=O,17.5% (inactive)
26,O=C(CCc1ccccc1F)N1CCN(c2ccccc2)CC1,5.47% (inactive)
27,COc1ccc([N+](=O)[O-])c(S(=O)(=O)c2ccc(Cl)cc2)n1,5.39% (inactive)

row,SMILES,inhibition
1,CCOC(=O)N1CCC(NS(=O)(=O)c2cc3c(cc2Cl)NC(=O)CO3)CC1,1.04% (inactive)
2,O=C(Cc1ccccc1)Nc1ccc(C(=O)NCC2COc3ccccc3O2)cc1 (centres undefined),0.05% (inactive)
3,O=C(Nc1sc2c(c1C(=O)O)CCCC2)c1ccc(F)cc1,23.8% (inactive)
4,O=C(Nc1ncc2c(n1)-c1ccccc1OC2)c1ccc(F)cc1,-4.04% (inactive)
5,O=C(CCc1ccccc1)N/N=C/c1cc(Br)ccc1O,2.75% (inactive)
6,COc1ccc(N/N=C/c2c(C(=O)O)ccc3ccccc23)cc1,2.17% (inactive)
7,O=C(Nc1nccs1)c1ccc(Br)cc1,0.57% (inactive)
8,CC(C)c1nnc(NC(=O)c2sc3ccccc3c2Cl)s1,21% (inactive)
9,C=C1Cn2c(nnc2-c2ccc(Cl)cc2)S1,-4.15% (inactive)
10,COc1ccc(N=N/C(=C\O)C(=O)c2ccco2)cc1,4.59% (inactive)
11,Clc1ccc(Cc2nnc(-c3cccs3)o2)cc1,4% (inactive)
12,COCc1[nH]nc2c1C(c1sccc1C)C(C#N)=C(N)O2 (centres undefined),-5.55% (inactive)
13,Cc1cccc(NC(=O)COC(=O)c2cc3ccccc3oc2=O)c1,7.86% (inactive)
14,Cc1cccc(NC(=O)c2cc3ccccc3oc2=O)c1,20.2% (inactive)
15,O=C(COC(=O)c1cc2ccccc2oc1=O)Nc1ccc(F)cc1F,4.18% (inactive)
16,O=C(NCc1ccccc1)c1cc2ccccc2oc1=O,3.25% (inactive)
17,NNC(=O)CNC(=O)C12CC3CC(CC(C3)C1)C2,-2.33% (inactive)
18,COc1ccc(OC(=O)C(C)N2C(=O)c3ccccc3C2=O)cc1 (centres undefined),1.98% (inactive)
19,COc1ccc2c(c1)C(=C(C#N)C#N)C(=O)N2CCc1ccccc1,19.6% (inactive)
20,CCN1/C(=C(\O)c2ccccc2)C(=O)c2ccccc2S1(=O)=O,10.2% (inactive)
21,Cc1cccc2nc(CSc3nc4cc([N+](=O)[O-])ccc4s3)cn12,3.56% (inactive)
22,CC(C)CN1C(=O)CC(Sc2ccccc2C(=O)O)C1=O (centres undefined),-4.69% (inactive)
23,COc1ccc(CCCC(=O)NCc2ccccc2)cc1C,2.81% (inactive)
24,COc1cc(CNC2CCCC2)cc(Cl)c1OCc1ccc(F)cc1,6.76% (inactive)
25,NC(=O)C1(N2CCCCC2)CCN(C2CC(=O)N(CCc3ccccc3)C2=O)CC1 (centres undefined),-4.99% (inactive)
